Here are results for 19 compounds from PubChem BioAssay (Tox21).

Experiment [1] can be described thus: A CellTox Green Cytotoxicity Assay to monitor cytotoxicity in HEK293 cells - 40 hour (AID 1224871). Further: nearly all actives have a fitted effect of over 45% in size. Further: potency means the concentration at half of the fitted maximal effect. Summed up:
(§1)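 HEK293 cells, 600/well, were preincubated 5 hours and then exposed to compounds at 37 C for up to 40 hours. A cell-impermeant cyanine dye staining dead-cell DNA was read by fluorescence at 0, 8, 16, 24, 32 and 40 h time points.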

The nature of experiment [2]: qHTS RealTime-Glo MT Cell Viability Assay in HEK293 cells - 16 hour (AID 1224872). Further: nearly all actives have a fitted effect of over 50% in size. Further: potency means the concentration at half of the fitted maximal effect. Summed up: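 Assay medium contained NanoLuc luciferase plus cell-permeant prosubstrate, added with HEK293 cells at 600 cells/well. After 5 h at 37 C/5% CO2 compounds were added; plates stayed at 37 C for 40 h with serial luminescence reads.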
A short description of experiment [3]: qHTS RealTime-Glo MT Cell Viability Assay in HepG2 cells - 8 hour (AID 1224873). Further: nearly all actives have a fitted effect of over 55% in size. A digest of the protocol:
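HepG2 cells mixed with RealTime-Glo MT reagents (NanoLuc plus cell-permeant prosubstrate) were seeded at 600 cells/well, incubated 5 h at 37 C/5% CO2, then pinned with compounds in DMSO; nonlytic luminescence tracked viability during 40 h treatment.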

The nature of experiment [4]: qHTS RealTime-Glo MT Cell Viability Assay in HEK293 cells - 40 hour (AID 1224874). Further: nearly all actives have a fitted effect of over 50% in size. Further: potency means the concentration at half of the fitted maximal effect. Particulars: RealTime-Glo luminescence; max response: stronger effect = lower value. A digest of the protocol:
(§2)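 600 cells/well were plated with the nonlytic NanoLuc/prosubstrate reagent, pre-incubated 5 h, then given 23 nL of compound in DMSO. Incubation at 37 C for 40 h, with luminescence from viable-cell-reduced substrate read repeatedly from 0 h.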

Experiment [5] is described as follows: A CellTox Green Cytotoxicity Assay to monitor cytotoxicity in HEK293 cells - 24 hour (AID 1224875). Further: series mostly up to about 77 µM; nearly all actives have a fitted effect of over 45% in size. Summed up: as §1
The nature of experiment [6]: qHTS RealTime-Glo MT Cell Viability Assay in HepG2 cells - 32 hour (AID 1224877). Further: nearly all actives have a fitted effect of over 55% in size. Further: potency means the concentration at half of the fitted maximal effect. Summed up:
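qHTS, HepG2, 600 cells/well, RealTime-Glo (NanoLuc + prosubstrate) added with cells; 5 h preincubation; DMSO compound addition; 37 C; luminescence at 0/8/16/24/32/40 h.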

A short description of experiment [7]: A CellTox Green Cytotoxicity Assay to monitor cytotoxicity in HepG2 cells - 24 hour (AID 1224878). Further: nearly all actives have a fitted effect of over 45% in size. Further: potency means the concentration at half of the fitted maximal effect. A digest of the protocol:
(§3)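 HepG2 cells, 600/well, preincubated 5 h with CellTox Green dye, then exposed to Tox21 compounds in DMSO at 37 C for up to 40 h. Dead-cell DNA fluorescence read at the indicated time point.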

Experiment [8] can be described thus: A CellTox Green Cytotoxicity Assay to monitor cytotoxicity in HepG2 cells - 40 hour (AID 1224879). Further: nearly all actives have a fitted effect of over 40% in size. Further: potency means the concentration at half of the fitted maximal effect. Summed up: as §3
The nature of experiment [9]: qHTS RealTime-Glo MT Cell Viability Assay in HEK293 cells - 0 hour (AID 1224880). Further: top concentration of the series differs between compounds; nearly all actives have a fitted effect of over 45% in size. Summed up: as §2
A short description of experiment [10]: A CellTox Green Cytotoxicity Assay to monitor cytotoxicity in HepG2 cells - 16 hour (AID 1224876). Further: nearly all actives have a fitted effect of over 45% in size. Further: potency means the concentration at half of the fitted maximal effect. A digest of the protocol:
as §3

Several values for one entry are separate records, joined by “and”; a condition that tells them apart may be missing. Equal entries are not always repeated. Inconclusive results are not listed. More than one record can exist for a structure, and the calls need not agree. Activity calls are given as the source filed them. The call rests on the fitted dose curve; in most records, active means well fitted curve in the direction sought with a large enough effect in the repeat runs; inconclusive means weak or mixed curves; inactive means no such curve, though single readings can be large; an effect the other way counts as inactive or inconclusive.
On the % scale 0 is the no-effect control and ±100 the full control effect.

As to `CC1(C)C(C=C(Cl)Cl)C1C(=O)OCc1cccc(Oc2ccccc2)c1` (stereo unspecified), the Potency entry in experiment [1], in experiment [2], in [3], in [5], in experiment [6] and in experiment [7] was “inactive” in each case. The Potency entry in experiment [8] and in experiment [9] was “inactive” throughout. Also, the max response in [4] was -20.8% (inactive) and -17.3% (inactive).
Take `[Na+]`: the Potency entry in [1], in experiment [2], in experiment [3], in experiment [5], in experiment [10] and in experiment [7] was “inactive” each time. For the same compound, the Potency entry in experiment [8] and in experiment [9] was “inactive” throughout. Moreover, in experiment [4], the max response was 3.11% (inactive) and 3.69% (inactive). Besides, in experiment [6], the Potency result is “inactive and 49 µM (active)”.
On to `C1COCCN1`, for which the Potency entry in experiment [1], in experiment [2], in experiment [3], in experiment [5], in experiment [10] and in [6] was “inactive” throughout. Moreover, the Potency result in [7], in experiment [8] and in [9] was “inactive” throughout. Besides, the max response in experiment [4] is -0.365% (inactive) and -12.5% (inactive) and 10.6% (inactive).
Regarding `CCCCCCCCCCCCO`, the Potency in [1] was 4.84 µM (active). Besides, the Potency result in [2], in experiment [3], in experiment [5], in experiment [10], in [6] and in experiment [7] was “inactive” in each case. For the same compound, the Potency result in experiment [8] and in experiment [9] was “inactive” in each case. In addition, the max response in experiment [4] is -4.3% (inactive) and -1.21% (inactive).
For `CNC[C@H](O)c1ccc(O)c(O)c1`, the Potency result in [1], in experiment [2], in [3], in experiment [5], in [6] and in [7] was “inactive” throughout. The Potency result in experiment [8] and in [9] was “inactive” in each case. Further, the max response in experiment [4] was 2.12% (inactive) and 11.8% (inactive).
For `OC[C@@H](O)[C@@H](O[C@@H]1O[C@H](CO)[C@H](O)[C@H](O)[C@H]1O)[C@H](O)[C@@H](O)CO`, the Potency result in [1], in [2], in experiment [3], in [5], in experiment [6] and in experiment [7] was “inactive” each time. Moreover, the Potency entry in [8] and in experiment [9] was “inactive” throughout. In addition, in [4], the max response was 5.89% (inactive) and 2.02% (inactive).
Consider `Cc1ccc(/C(=C\CN2CCCC2)c2ccccn2)cc1`, for which the Potency entry in [1], in [2], in experiment [3], in experiment [10], in [6] and in experiment [7] was “inactive” in each case. The Potency entry in experiment [8] and in [9] was “inactive” each time. Further, in [4], the max response was -3.85% (inactive).
With `Cc1ccc(N)c([N+](=O)[O-])c1`, the Potency entry in experiment [1], in experiment [2], in experiment [3], in experiment [6], in experiment [7] and in experiment [8] was “inactive” in each case. Besides, the Potency entry in experiment [9] was “inactive”. Further, the max response in experiment [4] was 2.67% (inactive) and 2.77% (inactive).
Take `Cc1ccc2c(c1)C(=O)OC2=O`: the Potency entry in [1], in [2], in [3], in [10], in experiment [6] and in experiment [7] was “inactive” each time. Further, the Potency entry in [8] and in [9] was “inactive” each time. In addition, the max response in experiment [4] was 5.67% (inactive) and 0.571% (inactive).
With `NC[C@H](O)c1ccc(O)c(O)c1`, the Potency result in experiment [1], in experiment [2], in experiment [3], in experiment [10], in [6] and in experiment [7] was “inactive” throughout. Further, the Potency result in experiment [8] and in experiment [9] was “inactive” in each case. The max response in experiment [4] is -0.0212% (inactive) and 2.99% (inactive).
As to `CN(C)/N=N/c1nc[nH]c1C(N)=O`, the Potency entry in experiment [1], in experiment [2], in experiment [3], in experiment [10], in [6] and in [7] was “inactive” throughout. Also, the Potency result in experiment [8] and in experiment [9] was “inactive” throughout. Also, in experiment [4], the max response was -18.2% (inactive) and -3.15% (inactive).
As for `CCC(Cc1c(I)cc(I)c(N)c1I)C(=O)O` (stereo unspecified), the Potency result in [1], in experiment [2], in experiment [3], in experiment [6], in experiment [7] and in experiment [8] was “inactive” in each case. In addition, in [9], the Potency result is “inactive”. Moreover, the max response in experiment [4] is 3.1% (inactive) and 8.35% (inactive).
In the case of `CCCOCCO`, the Potency result in experiment [1], in experiment [2], in experiment [5], in [10], in experiment [6] and in experiment [7] was “inactive” each time. Moreover, the Potency result in [8] and in experiment [9] was “inactive” in each case. In addition, in experiment [4], the max response was 2.92% (inactive) and 1.86% (inactive).
On to `C=C[C@H]1CN2CC[C@H]1C[C@H]2[C@H](O)c1ccnc2ccc(OC)cc12`, for which the Potency result in [1], in [2], in [3], in [5], in experiment [6] and in experiment [7] was “inactive” in each case. For the same compound, the Potency result in experiment [8] and in [9] was “inactive” each time. Also, the max response in experiment [4] was -26.3% (inactive) and -11.8% (inactive).
Turning to `COc1cc([C@H]2Oc3cc([C@H]4Oc5cc(O)cc(O)c5C(=O)[C@@H]4O)ccc3O[C@@H]2CO)ccc1O`, the Potency entry in experiment [1] is “inactive and 16.9 µM (active)”; in [10] it was “inactive and 21.3 µM (active)”; in [7] it was “inactive and 21.3 µM (active)”; in [8], “inactive and 21.3 µM (active)”. Besides, the Potency result in experiment [2], in experiment [3], in [6] and in experiment [9] was “inactive” in each case. Also, in experiment [4], the max response was -16.5% (inactive).
For the compound `Nc1cc([N+](=O)[O-])ccc1C(=O)O`, the Potency entry in [1], in [2], in [5], in experiment [10], in [6] and in [7] was “inactive” each time. Further, the Potency result in [8] and in experiment [9] was “inactive” throughout. The max response in experiment [4] was 9.73% (inactive) and 6.1% (inactive).
With `c1ccc2c(c1)ccc1cc3c(ccc4ccccc43)cc12`, the Potency entry in experiment [1], in [2], in experiment [3], in experiment [6], in experiment [7] and in [9] was “inactive” throughout. For the same compound, the max response in [4] is 16% (inactive) and 7.61% (inactive). The Potency in [8] is 4.32 µM (active) and 1.22 µM (active).
`CCOC(=O)C(C)Oc1ccc(Oc2cnc3cc(Cl)ccc3n2)cc1` (stereo unspecified): the Potency result in experiment [1] was “inactive and 1.29 µM (active)”; in experiment [2], 20 µM (active) and 20.5 µM (active); in experiment [4], 44.7 µM (active). For the same compound, the max response in experiment [4] is -24.7% (inactive). For the same compound, the Potency entry in [10], in experiment [6], in [7], in [8] and in experiment [9] was “inactive” each time.
Regarding `NCCOCCO`, the Potency entry in [1], in experiment [2], in experiment [3], in experiment [10], in experiment [6] and in [7] was “inactive” in each case. The Potency result in experiment [8] and in [9] was “inactive” throughout. Also, the max response in [4] was 6.45% (inactive) and 5.26% (inactive).
